Data reported in PubChem BioAssay.
For some of these results: Potency and affinity values are given separately. Calls of active or inactive are those of the source.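 The calls were made as follows, unless noted: active = primary screen activator hit with a dose response curve and TRPC4 channel activation at any tested dose; inactive = no activation, no dose response, or not a primary hit.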

Legend:
[1] = system: TRPC4 beta (transient receptor potential cation channel C4), mouse; experiment: TRPC4 cation channel opening, retest – cell-based, Fluo4 calcium, HEK293 TRPC4beta/mu-opioid, duplicates, 10 µM, confirmation (AID 2426;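 active = fluorescence ratio normalized to control raised more than 50% in primary screen plus both repeat runs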); conditions: Fluo4 calcium fluorescence, at 10 µM; hits give high values
[2] = system: transient receptor potential cation channel C4 beta (TRPC4), mouse; experiment: TRPC4 cation channel opening, second retest – cell-based, second round, Fluo4, HEK293 TRPC4beta/mu-opioid, 1 µM, confirmation (AID 2461;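 active = primary screen active and over 50% activation in each of two duplicate runs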); conditions: Fluo4 calcium fluorescence, at 1 µM; hits give high values
[3] = system: TRPC4 (transient receptor potential cation channel C4 beta), mouse; experiment: potentiation of DAMGO EC20 TRPC4 response – cell-based, second round, Fluo-4, HEK293 TRPC4beta/mu-opioid, 1 µM, confirmation (AID 2554;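 active = primary screen hit whose fluorescence ratio, in both repeats, exceeds the weak agonist control mean by 3 SD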); conditions: DAMGO EC20, Fluo-4 calcium flux, at 1 µM; hits give high values
[4] = system: TRPC4 beta (transient receptor potential cation channel C4), mouse; experiment: potentiation of DAMGO EC20 TRPC4 response – cell-based, Fluo-4, HEK293 TRPC4beta/mu-opioid, confirmation (AID 2555;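 active = primary screen hit whose calcium fluorescence ratio, in both repeats, exceeds the weak agonist control mean by 3 SD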); conditions: DAMGO EC20, Fluo-4 calcium flux, at 10 µM; hits give high values
[5] = molecular target: Short transient receptor potential channel 4 (Mus musculus) (UniProt Q9QUQ5); experiment: blockers of DAMGO-evoked TRPC4 calcium flux – cell-based, Fluo4, HEK293 TRPC4beta/mu-opioid, confirmation (AID 2636;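 active = calcium signal cut by more than 3 SD below the full-agonist control yet still positive, in both repeats and the earlier primary screen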); conditions: at 10 µM; hits give high values
Short transient receptor potential channel 4 (Mus musculus), sequence (Q9QUQ5 whole entry, looked up): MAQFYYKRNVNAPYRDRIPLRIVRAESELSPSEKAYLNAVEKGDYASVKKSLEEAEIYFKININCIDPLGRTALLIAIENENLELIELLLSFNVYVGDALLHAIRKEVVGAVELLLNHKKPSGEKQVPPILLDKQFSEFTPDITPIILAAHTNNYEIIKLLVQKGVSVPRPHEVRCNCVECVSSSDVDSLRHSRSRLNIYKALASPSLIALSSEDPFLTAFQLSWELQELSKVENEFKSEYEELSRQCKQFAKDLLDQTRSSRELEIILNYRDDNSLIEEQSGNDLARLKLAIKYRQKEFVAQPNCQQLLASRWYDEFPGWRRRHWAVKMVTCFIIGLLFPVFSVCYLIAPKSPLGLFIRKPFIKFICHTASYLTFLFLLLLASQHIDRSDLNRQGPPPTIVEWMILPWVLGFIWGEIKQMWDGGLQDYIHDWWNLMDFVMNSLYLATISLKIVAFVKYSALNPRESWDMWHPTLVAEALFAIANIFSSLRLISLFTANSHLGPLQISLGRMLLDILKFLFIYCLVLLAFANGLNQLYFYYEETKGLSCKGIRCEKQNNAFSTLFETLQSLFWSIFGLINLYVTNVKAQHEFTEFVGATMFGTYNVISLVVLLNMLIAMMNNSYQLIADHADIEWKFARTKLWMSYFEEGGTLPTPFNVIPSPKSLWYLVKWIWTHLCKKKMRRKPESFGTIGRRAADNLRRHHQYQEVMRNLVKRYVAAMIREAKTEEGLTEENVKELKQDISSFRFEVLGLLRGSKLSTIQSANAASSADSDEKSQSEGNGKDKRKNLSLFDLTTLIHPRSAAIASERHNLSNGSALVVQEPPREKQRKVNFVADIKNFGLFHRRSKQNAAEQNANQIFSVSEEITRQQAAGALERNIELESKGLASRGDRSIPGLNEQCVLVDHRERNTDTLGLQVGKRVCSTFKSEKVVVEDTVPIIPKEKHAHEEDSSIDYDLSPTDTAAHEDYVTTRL

[6] = molecular target: Short transient receptor potential channel 4 (Mus musculus) (UniProt Q9QUQ5); experiment: blockers of DAMGO-evoked TRPC4 calcium flux – cell-based, second round, Fluo4, HEK293 TRPC4beta/mu-opioid, 1 µM, confirmation (AID 2637;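 active = calcium signal ratio cut to more than 3 SD under the fully stimulated control mean yet still positive, in both repeats and the primary screen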); conditions: at 1 µM; hits give high values
[7] = molecular target: Short transient receptor potential channel 4 (Mus musculus) (UniProt Q9QUQ5); experiment: calcium entry via TRPC4 opening agents – cell-based, HEK293 TRPC4/mu-opioid, Fluo-4 calcium, dose response (AID 434937)
[8] = molecular target: Short transient receptor potential channel 4 (Mus musculus) (UniProt Q9QUQ5); experiment: potentiation of DAMGO-evoked TRPC4 calcium signal – cell-based, HEK293 TRPC4/mu-opioid, Fluo-4 calcium, EC20 DAMGO, dose response (AID 434941;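 active = earlier screen potentiator hit that boosts the TRPC4 ion channel at some dose, with a dose response; inactive = no potentiation, no dose response, or not a prior hit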;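 also: calcium entry triggered by an EC20 dose of DAMGO at the co-expressed mu-opioid receptor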)
[9] = molecular target: Short transient receptor potential channel 4 (Mus musculus) (UniProt Q9QUQ5); experiment: block of DAMGO-driven TRPC4 calcium entry – cell-based, HEK293 TRPC4/mu-opioid, Fluo-4 calcium, dose response (AID 434942;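 active = primary screen inhibitor hit that blocks the TRPC4 channel at some tested dose, yielding a dose curve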)
[10] = molecular target: Short transient receptor potential channel 6 (Mus musculus) (UniProt Q61143); experiment: TRPC6 blockade by TRPC4 inhibitor hits – cell-based, HEK293, membrane potential dye, duplicate, selectivity assay for TRPC4 inhibitor project, confirmation (AID 434948;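 active = active in primary screen and both duplicates, each dropping signal beyond three positive-control SD with fluorescence still positive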); conditions: HEK293 TRPC6, membrane potential dye fluorescence, at 10 µM, stimulated with maximal-effect acetylcholine; hits give high values
Short transient receptor potential channel 6 (Mus musculus), sequence (Q61143 whole entry, looked up): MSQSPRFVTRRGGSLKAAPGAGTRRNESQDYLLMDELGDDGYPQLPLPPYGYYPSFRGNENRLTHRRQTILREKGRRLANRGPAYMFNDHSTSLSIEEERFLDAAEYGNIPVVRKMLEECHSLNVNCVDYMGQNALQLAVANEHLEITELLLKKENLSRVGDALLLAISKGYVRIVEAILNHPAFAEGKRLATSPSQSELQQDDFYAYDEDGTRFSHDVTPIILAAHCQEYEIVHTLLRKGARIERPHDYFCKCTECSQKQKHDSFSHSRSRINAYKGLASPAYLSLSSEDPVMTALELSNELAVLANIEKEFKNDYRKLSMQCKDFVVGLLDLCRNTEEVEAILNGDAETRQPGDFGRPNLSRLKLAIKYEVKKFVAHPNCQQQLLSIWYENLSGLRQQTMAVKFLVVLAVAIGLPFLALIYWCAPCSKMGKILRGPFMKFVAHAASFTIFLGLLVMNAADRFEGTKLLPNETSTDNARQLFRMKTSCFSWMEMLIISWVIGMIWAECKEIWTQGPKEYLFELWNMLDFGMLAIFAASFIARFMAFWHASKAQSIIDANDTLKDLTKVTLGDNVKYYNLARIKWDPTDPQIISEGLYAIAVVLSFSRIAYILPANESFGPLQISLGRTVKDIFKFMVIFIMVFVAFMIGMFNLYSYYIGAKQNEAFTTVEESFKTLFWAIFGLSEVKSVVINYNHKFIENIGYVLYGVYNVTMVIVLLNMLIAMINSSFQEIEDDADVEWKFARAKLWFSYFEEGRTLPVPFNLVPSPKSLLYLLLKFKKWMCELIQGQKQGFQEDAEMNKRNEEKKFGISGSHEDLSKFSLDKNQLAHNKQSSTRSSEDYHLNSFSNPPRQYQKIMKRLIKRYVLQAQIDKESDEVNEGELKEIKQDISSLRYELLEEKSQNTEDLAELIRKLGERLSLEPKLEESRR

[11] = molecular target: Short transient receptor potential channel 6 (Mus musculus) (UniProt Q61143); experiment: TRPC6 opening by TRPC4 activator hits – cell-based, HEK293, membrane potential dye, duplicate, selectivity assay for TRPC4 activator project, confirmation (AID 434950;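 active = membrane potential signal rise above negative control mean plus 3 SD in both duplicates, also active in the earlier TRPC4 screen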); conditions: HEK293 TRPC6, membrane potential fluorescence, at 10 µM; activation: hits give high values; outcome: activation
[12] = molecular target: Short transient receptor potential channel 6 (Mus musculus) (UniProt Q61143); experiment: positive modulators of mouse TRPC6 channel – HEK293 cells, membrane potential dye, duplicate, selectivity assay for TRPC4 potentiator project, confirmation (AID 434952;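 active = compound raising the membrane signal above positive-control mean plus 3 SD in both repeats, and a primary screen hit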); conditions: HEK293 TRPC6, membrane potential dye fluorescence, at 10 µM, maximal acetylcholine added after compound; hits give high values
[13] = molecular target: Short transient receptor potential channel 4 (Mus musculus) (UniProt Q9QUQ5); experiment: calcium flux activators in TRPC4/5HT1a cells, counter-screen for TRPC4 activator project, cell-based, second counter screen, HEK293 TRPC4/5HT1a, Fluo-4 (AID 434977;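 active = calcium signal rise above buffer-control mean plus 5 SD in both duplicates, and also a hit in the primary screen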); conditions: Fluo-4 calcium flux, at 10 µM; hits give high values
[14] = serotonin-gated TRPC4 signal block – cell-based, second counter screen, HEK293 TRPC4/5HT1a, Fluo-4, counter-screen for TRPC4 inhibitor project, confirmation (AID 434978;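 active = primary screen active whose calcium signal fell more than 3 SD beyond the full-serotonin control mean in both duplicate plates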;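 also: serotonin given first at submaximal then at maximal dose after compound preincubation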); conditions: Fluo-4 calcium flux, at 10 µM, serotonin added to trigger calcium flux; hits give high values
[15] = system: TRPC4 (mouse), co-expressed with 5HT1a in HEK293; experiment: enhancement of serotonin-evoked TRPC4 response – cell-based, second counter screen, HEK293 TRPC4/5HT1a, Fluo-4, counter-screen for TRPC4 potentiator project, confirmation (AID 434979;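 active = signal rise over 3 SD above mean of control wells given weak agonist, in both repeats and first screen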); conditions: Fluo-4 calcium flux, at 10 µM, serotonin added at its EC20 dose; hits give high values
[16] = nonspecific calcium rise without TRPC4 – cell-based, HEK293 mu-opioid receptor line, counter-screen for TRPC4 activator project, confirmation (AID 449723;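 active = hit in primary screen, with calcium signal over 5 SD above buffer well mean in both duplicates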;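 also: counter screen cells carry the mu-opioid receptor alone and lack TRPC4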); conditions: HEK293 mu-opioid cells, Fluo-4 calcium fluorescence, at 10 µM; hits give high values
[17] = nonspecific potentiation of DAMGO calcium response – cell-based, HEK293 mu-opioid receptor line, counter-screen for TRPC4 allosteric potentiator project, confirmation (AID 449724;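 active = calcium signal rise more than 3 SD above the low-dose agonist control mean, in both duplicate plates and the primary screen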); conditions: HEK293 mu-opioid receptor cells, Fluo-4 calcium flux, at 10 µM, compound added before EC20 DAMGO stimulus; hits give high values

Measured: potentiation

Cc1ccc(C)n1-c1ncc(Br)cn1
active: [4] 10% | [15] 31.9%
inactive: all other assays above

COc1ccc(Cl)c2sc(N(CCN(C)C)C(=O)CCS(=O)(=O)c3ccc(C)cc3)nc12
active: [3] 12%
inactive: all other assays above

CCOP(=O)(c1ccccc1)c1nc(-c2ccccc2Cl)oc1N1CCCCC1 (stereo not drawn)
active: [4] 23% | [15] 30.9%
inactive: all other assays above

C=C(C)COc1ccc(-c2[nH]ncc2Oc2ccc(OC)cc2)c(O)c1
inactive: all assays above

CCN(CC)CCCN(C(=O)c1cccs1)c1nc(-c2ccc(OC)cc2)cs1
inactive: all assays above

Cc1ccc(CN(C(=O)c2cc(=O)c3cc(Cl)c(C)cc3o2)C2CCS(=O)(=O)C2)cc1 (stereo not drawn)
active: [15] 64%
inactive: all other assays above

COc1cc2c(C(=O)N3CCN(C)CC3)c(CSc3ccccc3)n(C)c2cc1Br
active: [4] 25% | [15] 10.5%
inactive: all other assays above

CCN(CCNC(=O)C1CCCN(c2ncnc3c2nc2n3CCCCC2)C1)Cc1ccccc1 (stereo not drawn)
active: [3] 18% | [4] 10%
inactive: all other assays above

COc1cccc(N2C(=O)CC(N3CCN(CCN=CC4=C(O)CC(C)(C)CC4=O)CC3)C2=O)c1 (stereo not drawn)
active: [15] 15.8%
inactive: all other assays above

CC(C)c1nc2ccc(Br)cn2c1NC1CCCC1
inactive: all assays above

CCC(C(=O)Nc1ccccc1OC)n1c(C(=O)OC)cc2ccsc21 (stereo not drawn)
active: [4] 17% | [15] 75.5%
inactive: all other assays above

COc1cccc(Oc2cncnc2-c2ccc(OC)cc2O)c1
inactive: all assays above

CC(C)c1ccccc1NC(=S)NN(Cc1ccccc1)c1ccccc1
active: [4] 10% | [15] 43.9%
inactive: all other assays above

Cn1c(=O)c2c(nc(SCCN3CCCCC3)n2Cc2ccccc2)n(C)c1=O
active: [4] 36% | [15] 50.5%
inactive: all other assays above
